Molecules are shown by their SMILES. Values without a mark were called inactive.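 Rule for the calls: active = binding below the plate cutoff, the plate median minus 3 SD, with a reading above zero; inconclusive = below the plate cutoff but reading exactly zero; inactive = the rest.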

From PubChem BioAssay come the findings set out here.

This test has as its system anti-desmoglein-3 scFv antibody binding to human DSG3. Kind of test: blockers of pathogenic pemphigus antibody–desmoglein-3 binding – biochemical, validation compound set, bead-based, flow cytometry, pilot screen (AID 588368).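 Note: signal is the median channel fluorescence of bead-bound GFP antibody.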 The following applies: Protein G beads, DSG3-Fc, scFv-GFP binding, at 10 µM, stronger effect = lower value.
Turning to `CN1C[C@H](CNC(=O)OCc2ccccc2)C[C@@H]2c3cccc4c3c(cn4C)C[C@H]21`, the binding (% of control) is 110%.
For the molecule `C[N+]1(C)C2CCC1CC(OC(=O)C(CO)c1ccccc1)C2` (configuration not stated), the binding (% of control) is 98%.
Regarding `CCC1(c2ccccc2)C(=O)N(COC)C(=O)N(COC)C1=O`, the binding (% of control) was 102%.
For `CCn1c(O)c(C(=O)CC2NCCc3ccccc32)c(=O)n(CC)c1=S` (configuration not stated), the binding (% of control) was 102%.
In the case of `NC(=O)CN1CCCC1=O` it was 105%.
As to `Cc1ccsc1C(=O)C1CCCN(Cc2cc3ccccc3o2)C1` (configuration not stated), the binding (% of control) was 96.9%.
In the case of `CN1C2CCC1CC(OC(=O)c1ccc(Cl)cc1)C2` (configuration not stated) it was 99.5%.
Under `Cn1c(O)c(C=NCCc2c[nH]c3ccccc23)c(=O)n(C)c1=O` stands 96.8%; under `CC12CN3CC(C)(CN(C1)C3c1cccs1)C2=O` (configuration not stated), 99.3%.
Under `[N-]=[N+]=CC(=O)OC[C@H](N)C(=O)O` stands 92.8%.
`COP(=O)(OC)C(O)C(Cl)(Cl)Cl` (configuration not stated): the binding (% of control) was 97.9%.
With `CC(C)[N+](C)(CCC(C(N)=O)(c1ccccc1)c1ccccc1)C(C)C`, the binding (% of control) is 101%.
In the case of `C[C@@]1(CO)[C@H](O)CC[C@@]2(C)[C@H]1CC[C@H]1C[C@@H]3C[C@@]12CC[C@]3(O)CO` it was 100%; in that of `O=C1CCCC2=C1C(c1cccnc1)Nc1ccccc1N2` (configuration not stated), 99.8%; in that of `O=c1[nH]c(=S)n(-c2ccccc2)c(O)c1/C=N/N1CCCCC1c1cccnc1` (configuration not stated), 100%.
In the case of `Clc1ccc(C2NCCc3[nH]cnc32)cc1` (configuration not stated) it was 100%.
For `Cc1ccc(-n2c(C)cc(/C=C3/C(=O)NC(=O)N(C)C3=O)c2C)cc1`, the binding (% of control) was 108%.
